The panel holds about 83,000 compounds, 20% with a hit somewhere; the sample as a whole holds those more often.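 The endpoint reported here, percent growth, reads 100 for growth as untreated, 0 for no net growth and -100 for all cells dead.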 Unmarked numbers belong to inactive results. The source made the active and inactive calls. Rule for the calls: active = growth percent below 10; inactive = the rest.

Common to all, as to assay: NCI-60 one-dose screen, 48 h (100 = growth as untreated, 0 = no growth, -100 = all killed)
What all share (conditions): 10 µM unless noted

The test system of assay [1] is NCI-H23 lung.
Assay [2] relates to NCI-H226 lung.
Assay [3] deals with NCI-H322M lung.
For assay [4], the system named is HOP-62 NSCLC.
For assay [5], the system named is NCI-H460 lung.
For assay [6], the system named is 786-0 renal.
Assay [7] has as its system MDA-MB-231 breast.
Assay [8] has as its system SF-268 CNS.
Assay [9] relates to SF-539 CNS.
Assay [10] has as its system M14 melanoma.
Assay [11] has as its system U251 CNS.
Assay [12] concerns PC-3 prostate.
Assay [13] concerns UACC-62 melanoma.
Assay [14] concerns SK-MEL-28 melanoma.
Assay [15] concerns UO-31 renal.
Assay [16] has as its system OVCAR-3 ovarian.
For assay [17], the system named is SW-620 colon.
The subject of assay [18] is MCF7 breast.
The test system of assay [19] is HCT-116 colon.
Assay [20] concerns KM12 colon.

As for `CCOC(=O)Nc1cc(Cl)c([N+](=O)[O-])c(NC(=O)OCC)n1`, the growth in [1] was 87.8%; in assay [2] it was 100%; in assay [3], 97.1%; in [4], 126%; in assay [5], 109%; in assay [6], 104%. For the same compound, the growth in [7] was 108%; in assay [8] it was 75.2%; in assay [9] it was 107%; in [10] it was 84.8%; in [11] it was 102%; in assay [12] it was 92.2%. Further, the growth in assay [13] is 82.6%; in assay [14], 79%; in [15], 99.5%; in [16] it was 103%; in assay [17], 71.3%; in assay [18], 51.4%. The growth in [19] is 53.5%; in assay [20], 71.3%.
On to `O=C(CCCN1CCC2(CC1)C(=O)NCN2c1ccc(F)cc1)c1ccc(F)cc1`, for which the growth in assay [1] was 98.2%; in assay [2] it was 78.4%; in assay [3], 90%; in assay [4], 95.9%; in [5], 96.8%; in assay [6] it was 101%. Also, the growth in assay [7] is 98.1%; in assay [8], 112%; in [9], 93.2%; in assay [10], 97.3%; in assay [11], 102%; in [12] it was 101%. The growth was 90.5% in assay [13]; 118% in [14]; 83.6% in assay [15]; 124% in assay [16]; 106% in assay [17]; 85.9% in [18]. Also, the growth was 88.6% in assay [19] and 108% in assay [20].
As for `CC(C)(NC(=O)c1nn(CCCCCF)c2ccccc12)c1ccccc1`, the growth was 101% in assay [1]; 80.2% in assay [2]; 105% in [3]; 94.2% in assay [4]; 102% in assay [5]; 89.3% in assay [6]. Further, the growth in [7] is 98.1%; in assay [8], 96%; in [9], 100%; in assay [10] it was 85.5%; in assay [11], 84.4%; in assay [12], 65%. Moreover, the growth in [13] is 75.4%; in assay [14] it was 111%; in assay [15], 76.3%; in assay [16], 105%; in assay [17] it was 102%; in [18] it was 98.3%. Moreover, the growth was 66.9% in [19] and 107% in [20].
Regarding `Nc1ccc([N+](=O)[O-])c2c1Oc1ccccc1O2`, the growth in assay [1] is 94.3%; in assay [2], 87.4%; in [3] it was 93.9%; in [4], 90.9%; in assay [5], 111%; in assay [6], 82.7%. Moreover, the growth in [7] was 97%; in [8], 107%; in assay [9], 89.7%; in [10], 106%; in assay [11], 90.2%; in assay [12] it was 101%. Moreover, the growth in assay [13] is 81.7%; in [14] it was 116%; in [15] it was 10%; in assay [16], 88.3%; in [17], 104%; in [18] it was 101%. The growth in [19] was 99.7%; in [20] it was 99.8%.
Consider `CCCCCCCCCCCCOc1ccc(C(=O)Oc2ccc(CSP3(=O)OCC4OC(n5cnc6c(N)ncnc65)C(F)C4OP(=O)(O)OCC4OC(n5ccc(=O)[nH]c5=O)C(F)C4O3)cc2)cc1` (stereo not given), for which the growth in [1] is 101%; in assay [2], 85.5%; in assay [3], 79%; in assay [4], 115%; in assay [5] it was 106%; in [6], 89.1%. The growth in assay [7] is 108%; in assay [8] it was 107%; in [9] it was 24%; in assay [10], 86.2%; in [11], 109%; in assay [12] it was 100%. In addition, the growth is 118% in assay [13]; 121% in assay [14]; 92.9% in assay [15]; 98.2% in assay [16]; 118% in [17]; 93.4% in assay [18]. The values for the growth in assay [19] and in assay [20] were 83.2% and 106%, respectively.
As to `OC1(c2ccc(Cl)cc2Cl)c2ccccc2C2=NCCN21` (stereo not given), the growth is 88.5% in assay [1]; 71.3% in [2]; 98.6% in assay [3]; 78.7% in [4]; 105% in assay [5]; 87.9% in assay [6]. For the same compound, the growth in assay [7] is 85.2%; in assay [8] it was 103%; in assay [9] it was 102%; in [10] it was 102%; in assay [11], 89.5%; in assay [12], 79%. The growth in assay [13] is 94%; in assay [14], 111%; in [15] it was 82.1%; in assay [16], 85.6%; in assay [17], 92.7%; in [18], 96.4%. For the same compound, the values for the growth in assay [19] and in assay [20] were 78.8% and 101%, respectively.
In the case of `C[C@@H]1CC[C@@H]2[C@@H]1[C@H](OC(=O)/C=C/C1CCCCC1)[C@]1(C3CCCCC3)C[C@@H](OC(=O)CO)[C@@]2(C)O1`, the growth was 71.5% in [1]; 56.9% in [2]; 85.6% in [3]; 69.7% in [4]; 64.2% in assay [5]; -10.1% (active) in assay [6]. Besides, the growth is 61.5% in [7]; 39.6% in assay [8]; 95.9% in [9]; 65.2% in assay [10]; 60.2% in assay [11]; 31.1% in assay [12]. Besides, the growth is 69.5% in [13]; 74.5% in assay [14]; -44.2% (active) in [15]; 70.6% in assay [16]; 66.4% in assay [17]; 40.2% in assay [18]. Besides, the growth in [19] was 39.6%; in assay [20], 56%.
Consider `COc1cccc2c1C(=O)c1c(O)c3c(c(O)c1C2=O)CC(O)(/C(C)=N/NC(=O)CCC(=O)N/N=C(\C)C1(O)Cc2c(O)c4c(c(O)c2C(OC2CC(N)C(O)C(C)O2)C1)C(=O)c1c(OC)cccc1C4=O)CC3OC1CC(N)C(O)C(C)O1` (stereo not given), for which the growth in assay [1] was -44.8% [5 µM] (active); in [2], -68.1% [5 µM] (active); in assay [3] it was -31.6% [5 µM] (active); in assay [4], -31.3% [5 µM] (active); in [5] it was -44.3% [5 µM] (active); in [6], -14.4% [5 µM] (active). Moreover, the growth in assay [7] is 8.46% [5 µM] (active); in assay [8] it was -17.3% [5 µM] (active); in assay [9], -39.2% [5 µM] (active); in assay [10], -55.7% [5 µM] (active); in [11], -27% [5 µM] (active); in assay [12], -19.3% [5 µM] (active). Besides, the growth was -85.4% [5 µM] (active) in [13]; -56.3% [5 µM] (active) in assay [14]; -7.96% [5 µM] (active) in assay [15]; -47.3% [5 µM] (active) in assay [16]; -23.5% [5 µM] (active) in [17]; 2.38% [5 µM] (active) in [18]. Besides, the growth in [19] is -31.5% [5 µM] (active); in assay [20] it was -29.8% [5 µM] (active).

For the origin of these results see PubChem BioAssay (NCI).
